# Results as given in PubChem BioAssay (NCI).
# Compounds without any hit were thinned out: in the full panel of roughly 83,000, 20% have a hit.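 Method: cells in 96-well plates; compound added at one concentration; 48 h incubation; percent growth measured; values under 10 scored active.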 Values without a mark were called inactive. Activity calls are given as the source filed them.
# What was measured:
# Test in all cases: NCI-60 one-dose screen, 48 h (100 = growth as untreated, 0 = no growth, -100 = all killed)
# Conditions in all cases: 10 µM unless noted
# [1] = tested on: SK-MEL-2 melanoma
# [2] = tested on: EKVX NSCLC
# [3] = tested on: SN12C renal
# [4] = tested on: TK-10 renal
# [5] = tested on: ACHN renal
# [6] = tested on: CAKI-1 renal
# [7] = tested on: A498 renal
# [8] = tested on: CCRF-CEM leukemia
# [9] = tested on: MOLT-4 leukemia
# [10] = tested on: UO-31 renal
Compound,growth [1],growth [2],growth [3],growth [4],growth [5],growth [6],growth [7],growth [8],growth [9],growth [10] [%]
Oc1c(I)cc(I)cc1CN(Cc1ccccn1)Cc1ccccn1,21.6%,13%,27.3%,8.19% (active),10.4%,0.0911% (active),22.3%,9.21% (active),5.38% (active),
N=C(N)c1ccc(OCCSCCOc2ccc(C(=N)N)cc2)cc1,82.5%,56.6%,37.4%,60.8%,74.3%,51.7%,51.7%,97.6%,93.4%,
Cc1cc(C(=O)CCCC(=O)c2cc(C)c(O)c(C)c2)cc(C)c1O,101%,111%,97.8%,105%,91%,93.5%,91.9%,96.6%,106%,
CC(C)(C)OC(=O)CN1CCc2c(sc3ncnc(N4CCN(c5ccc(F)cc5)CC4)c23)C1,92.1%,95.5%,91.6%,100%,85.7%,80.6%,68.7%,59.2%,53.4%,
Oc1ccc(-c2nc3ccc4[nH]ncc4c3c3c2CCCC3)c(F)c1,-13.3% (active),38.3%,44.8%,29.2%,11.9%,13%,30.1%,12%,2.01% (active),
COc1ccc(/C=N/Nc2c3ccccc3nc3ccccc23)cc1,82.2%,86.9%,91%,107%,98.9%,88.2%,69.6%,90.8%,90.3%,
CC(=O)Nc1sc2c(c1-c1nc3ccccc3s1)CNC2,23.2%,30.6%,27.9%,29%,9.91% (active),23.8%,36.6%,22.6%,10.4%,
Cc1ccc(-c2csc(NC(=O)CSc3nc(N)cc(N)n3)n2)cc1,51.6%,46.4%,82.9%,78.9%,65.8%,79%,66.3%,50%,44.4%,
Cc1ccc(NC(=O)c2cc3ccccc3cc2O)c(C)c1,91.8%,79.6%,89.7%,93.8%,91.7%,66.5%,68.4%,67.8%,104%,
Nc1c(Cl)cc(/C=C2\C=Cc3ccccc32)cc1Cl,120%,94.2%,113%,107%,101%,110%,97.6%,106%,98.7%,
Nc1cc(C(=O)O)cc(-n2c(O)c(C=C3N=c4ccccc4=N3)sc2=S)c1,101%,99.4%,95.8%,103%,99%,86.8%,102%,106%,103%,
N#Cc1nn(-c2cc(=O)[nH]c3ccc(Br)cc23)c(N)c1C#N,103%,87.5%,87.3%,110%,91%,90.5%,105%,-32% (active),-16.1% (active),
O=C1O[C@@H](c2ccccc2Cl)[C@@H]2c3cc4c(cc3CCN12)OCO4,91.7%,101%,103%,89.1%,105%,105%,82.8%,105%,90.5%,
COc1ccc(C2[C@@H](c3ccccc3)C(=O)N2c2cc(OC)c(OC)c(OC)c2)cc1F (stereo not given in full),2.73% (active),34.7%,32.6%,43.7%,34.2%,30.8%,2.92% (active),6.85% (active),5.7% (active),
CS(=O)(=O)Nc1cc(-c2ccc3ncnc(Nc4ccc5c(cnn5Cc5ccncc5)c4)c3c2)cnc1Cl,-0.132% (active),75.9%,54.7%,39.1%,89.9%,40.7%,2.83% (active),33.1%,57.1%,
NCCCNc1nc2ccccc2c2c(=O)c3cc(Cl)ccc3sc12,41%,57.4%,-66.5% (active),24.3%,-37.2% (active),22.1%,70.2%,-28.5% (active),-61.8% (active),
CSc1nc(-c2ccco2)c(C#N)c(=O)n1C,94.3%,98.4%,110%,104%,100%,89.2%,103%,88.7%,95.1%,
N#Cc1c(-c2cccc(Cl)c2)cc(-c2cccnc2)[nH]c1=O,79.7%,100%,82.6%,127%,89%,72.8%,101%,71.5%,72.1%,
S=c1ccnc[nH]1,96.6%,118%,96.8%,127%,99.4%,104%,112%,123%,107%,
CCNC(=O)N1CCc2c(Br)c3c(c(OC)c2C1Cc1ccc(OC)cc1)OCO3 (stereo not given),15.4%,54.4%,49.9%,65.6%,33.6%,18.6%,-12.4% (active),31.5%,23.6%,
CCSc1ccnc(N)n1,106%,104%,106%,101%,96.8%,82.1%,98.1%,97.3%,124%,
CC(C)(C)c1ccc(C(=O)N/N=C/c2ccc(O)cc2O)cc1,38.3%,21.5%,23.3%,40.1%,15.2%,15%,13.6%,9.83% (active),13.3%,
c1cc(OCCN2CCCCCC2)ccc1CNc1ccc2nc(CCC3CCCCC3)[nH]c2c1,75%,79.8%,54.7%,88.7%,80.6%,42.8%,62.5%,,25.5%,10.8
C=C1C(=O)O[C@@H]2C3C(=C(C)CC[C@@H]12)CC1O[C@]13C (stereo not given in full),90.4% [6.75 µM],91.5% [6.75 µM],86.6% [6.75 µM],40.5% [6.75 µM],73.2% [6.75 µM],90.1% [6.75 µM],103% [6.75 µM],23.2% [6.75 µM],84% [6.75 µM],
O=S(=O)(Nc1cc(Sc2nc3ccccc3s2)c(O)c2ccccc12)c1ccc2ccccc2c1,95.8%,101%,90.6%,123%,97.6%,101%,96.9%,,59.1%,
Cn1c(C#N)ccc1-c1ccc(F)c(NC(=O)c2ccc(F)cc2)c1,60.3%,82.2%,82.2%,86%,84.4%,73.9%,73.3%,68.8%,47.6%,
COCCOC(C)C(/C=N/NC(N)=S)=N/NC(N)=S (stereo not given),82.5%,55.7%,76.5%,92.5%,66.7%,82.6%,107%,42.6%,16.7%,
O=C(/C=C/c1ccccc1)c1cccc2ccccc12,5.16% (active),65.1%,46.3%,22.5%,43.1%,40.7%,50.1%,3.83% (active),6.46% (active),
CCn1cc(Cc2cc(C(=O)Nc3cc4cc(OC)c(OC)cc4c(C)n3)ccc2Cl)cn1,42%,47.2%,50.2%,73.7%,15.7%,47.8%,44.4%,22.4%,42.6%,
